From PubChem BioAssay
Shown are actives, neighbours in structure and some others; about 1.2% of the full set was active somewhere.
GSH fluor: compound fluoresces at 488/530 nm on GSH beads. GSH beads flow cytometry, compound fluorescence 488/530 nm; active compounds read high. fluorescence (KMESF) at 10 µM. 190,000 tested, 0.25% active; in the data active = fluorescence above about 89;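 also: glutathione beads carrying GST-tagged Bcl family fusion proteins plus one bare bead set; values are compound well signal with DMSO vehicle wells as background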
RGS16-Gao: modulates binding between human RGS16 and Galphao; O15492+P09471; bead-based flow cytometry RGS16-Galphao binding, fluorescence; actives lie on both sides; binding response (% of control), % at 10 µM; 220,000 tested, 0.38% active;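 also: Galphao activated by GDP with aluminum fluoride before binding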
Target sequence (O15492 whole entry, looked up): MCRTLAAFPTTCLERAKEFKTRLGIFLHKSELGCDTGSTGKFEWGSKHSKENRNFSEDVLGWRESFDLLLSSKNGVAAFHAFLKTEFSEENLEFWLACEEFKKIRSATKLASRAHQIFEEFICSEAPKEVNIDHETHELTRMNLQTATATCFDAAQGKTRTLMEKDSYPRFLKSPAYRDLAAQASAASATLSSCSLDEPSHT
Target sequence (P09471 whole entry, looked up): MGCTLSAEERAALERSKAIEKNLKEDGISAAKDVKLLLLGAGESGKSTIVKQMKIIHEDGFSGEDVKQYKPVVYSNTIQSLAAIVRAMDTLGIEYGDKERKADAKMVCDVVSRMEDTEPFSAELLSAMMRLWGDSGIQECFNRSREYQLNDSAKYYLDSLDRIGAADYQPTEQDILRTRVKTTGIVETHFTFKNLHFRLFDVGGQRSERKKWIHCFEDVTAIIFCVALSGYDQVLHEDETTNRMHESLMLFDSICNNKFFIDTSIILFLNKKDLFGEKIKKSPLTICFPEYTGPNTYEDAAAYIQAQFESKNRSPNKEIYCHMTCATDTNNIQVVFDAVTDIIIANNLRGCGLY
Avidin fluor: compound fluoresces at 488/530 nm on avidin beads. compound fluorescence 488/530 nm, flow cytometry; active compounds read high. fluorescence (KMESF) at 10 µM. 220,000 tested, 0.38% active. AID 1775; in the data active = fluorescence above about 47
RGS4-Gao reg: modulates binding of RGS4 to human Galphao | P09471 | Multiplexed bead flow cytometry; actives lie on both sides | binding response (% of control), % at 10 µM | 220,000 tested, 0.33% active | AID 1415; in the data active = binding response below about 49% or above about 150%; inactive = in between;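 also: fluorescent Galphao activated with aluminum fluoride binding bead-coupled RGS4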
Target sequence (P09471 whole entry, looked up): as above
RGS7-Gao: modulates binding of RGS7 to human Galphao. Multiplexed bead flow cytometry; actives lie on both sides. binding response (% of control), % at 10 µM. AID 1439. 220,000 tested, 0.35% active. P09471; in the data active = binding response below about 49% or above about 150%; inconclusive = no clear call, values can overlap the other calls; inactive = in between;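 also: fluorescent Galphao held in activated GDP-AlF4 state binding bead-coupled RGS7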
RGS8-Gao reg: regulators of human RGS8-Galphao interaction; 220,000 tested, 0.34% active; P09471; multiplexed bead flow cytometry, RGS8-Galphao binding; actives lie on both sides; response (percent of control binding), % at 10 µM; in the data active = response below about 60% or above about 140%; inactive = in between;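 also: Galphao activated as the GDP aluminium fluoride complex binding bead-coupled RGS8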
RGS4-Gao HTS: modulates binding between human RGS4 and Galphao | 1,600 tested, 99% active | shares compounds with RGS16-Gao | RGS4–Galpha-o binding response, % at 10 µM | multiplexed bead flow cytometry, RGS–Galpha-o binding;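 also: fluorescently labeled Galpha-o bound to GDP with aluminium fluoride binding biotinylated RGS beads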
Biotin-avidin: biotin-avidin bead binding disruption counter-screen; shares compounds with RGS16-Gao; streptavidin beads, fluorescein-biotin binding, flow cytometry; inhibition, % at 10 µM; 1,700 tested, under 10 active;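 active = inhibition above 50%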;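 also: median green fluorescence of gated singlet beads compared with DMSO control wells; 0% = DMSO wells and 100% = complete loss of bead fluorescence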
RGS8-Gao confirm: confirmation of regulators of human RGS8-Galphao interaction; 1,700 tested, 3% active; binding response (% of control), % at 10 µM; bead-based flow cytometry RGS8-Galphao binding, fluorescence; actives lie on both sides; AID 1836; shares compounds with RGS16-Gao; in the data active = binding response below about 72% or above about 130%; inactive = in between;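 also: Galphao activated as GDP AlF4 complex before binding bead RGS8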
RGS7-Gao confirm: confirmation of regulators of human RGS7-Galphao interaction. 1,700 tested, 7.8% active. bead-based flow cytometry RGS7-Galphao binding; actives lie on both sides. AID 1837. response (percent of control binding), % at 10 µM. shares compounds with RGS16-Gao; in the data active = response below about 75% or above about 130%; inactive = in between;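 also: fluorescent Galphao activated with GDP and aluminum fluoride binding bead-coupled RGS7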
RGS16-Gao single: RGS16-Galphao interaction regulation, single point confirmation. AID 1838. bead-based flow cytometry, RGS16-Galphao binding; actives lie on both sides. shares compounds with RGS16-Gao. 1,700 tested, 4% active. response (% of control binding), % at 10 µM; in the data active = response below about 74% or above about 130%; inactive = in between;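 also: Galphao activated as the GDP aluminium fluoride complex binding bead-coupled RGS16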
RGS4-Gao confirm: confirmation of regulators of human RGS4-Galphao interaction; shares compounds with RGS16-Gao; RGS4-Galphao binding, multiplexed bead flow cytometry; actives lie on both sides; binding response (% of control), % at 10 µM; 1,700 tested, 4% active; in the data active = binding response below about 74% or above about 130%; inactive = in between
RGS19-Gao conf: RGS19-Galphao interaction regulation, single point confirmation. shares compounds with RGS16-Gao. bead-based flow cytometry RGS19-Galphao binding; actives lie on both sides. response (percent of control binding), % at 10 µM. 1,700 tested, 5% active. AID 1841; in the data active = response below about 50% or above about 160%; inactive = in between;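 also: 100% = no compound control and 0% = blank background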
Active calls of the source: *; [ ] = remark or other dose. Unless noted, no rule for the calls is given here.

What do the screens show for `Cn1c(COc2ccccc2)nnc1SCC(=O)Nc1ccc(S(N)(=O)=O)cc1`?
GSH fluor: 43; Biotin-avidin: -1.1; RGS8-Gao confirm: 103.3; RGS7-Gao confirm: 107.5; RGS16-Gao single: 104.8; RGS4-Gao confirm: 104.8; RGS19-Gao conf: 93.3

Results for CC(C)n1c(-c2cccnc2)nc2cnccc21 ?
GSH fluor: 17; RGS16-Gao: 214.1; Avidin fluor: 32; RGS4-Gao reg: 122.4; RGS7-Gao: 121.5; RGS8-Gao reg: 140.2*[activator]; RGS4-Gao HTS: 122.4*

Results for CC1(C)CC(=O)C2=C(C1)Nc1ccccc1NC2c1cccnc1 (configuration not stated) ?
GSH fluor: 13; RGS16-Gao: 198.3; Avidin fluor: 20; RGS4-Gao reg: 114.9; RGS7-Gao: 114.9; RGS8-Gao reg: 133.0

How did CC(NC(=O)c1cncc(Br)c1)c1ccc(S(N)(=O)=O)cc1 (configuration not stated) do in these assays?
GSH fluor: 71; RGS16-Gao: 101.8; Avidin fluor: 8; RGS4-Gao reg: 104.8; RGS7-Gao: 98.6; RGS8-Gao reg: 103.9

Results for Cc1cc(NC(=O)C2CCCCC2)n(-c2nc3ccccc3[nH]2)n1 ?
GSH fluor: 10; RGS16-Gao: 101.6; Avidin fluor: 9; RGS4-Gao reg: 101.2; RGS7-Gao: 99.0; RGS8-Gao reg: 100.5

How did CC(=O)c1ccc(N2CCN(C(=O)CCCc3nc4ccccc4s3)CC2)cc1 do in these assays?
GSH fluor: 20; RGS16-Gao: 109.3; Avidin fluor: 14; RGS4-Gao reg: 103.0; RGS7-Gao: 107.2; RGS8-Gao reg: 101.6

What do the screens show for `O=C1COc2ccc(C(=O)COC(=O)CNC(=O)C3CCCCC3)cc2N1`?
GSH fluor: 13; RGS16-Gao: 154.0; Avidin fluor: 12; RGS4-Gao reg: 152.5*[activator]; RGS7-Gao: 166.9*[activator]; RGS8-Gao reg: 144.9*[activator]; Biotin-avidin: 1.4; RGS8-Gao confirm: 93.5; RGS7-Gao confirm: 92.2; RGS16-Gao single: 97.6; RGS4-Gao confirm: 93.2; RGS19-Gao conf: 101.8

What do the screens show for `O=C(CSCCOc1ccccc1)NCc1ccncc1`?
RGS16-Gao: 100.5; Avidin fluor: 6; RGS4-Gao reg: 92.5; RGS7-Gao: inconclusive; RGS8-Gao reg: 93.9

What do the screens show for `COc1ccc(Br)cc1S(=O)(=O)n1ccnc1C`?
GSH fluor: 35; RGS16-Gao: 105.7; Avidin fluor: 13; RGS4-Gao reg: 106.3; RGS7-Gao: 103.0; RGS8-Gao reg: 106.5

What do the screens show for `COC(=O)CNC(c1ccccc1)c1cc(Cl)ccc1NC(=O)c1cccc(Cl)c1` (configuration not stated)?
GSH fluor: 19; RGS16-Gao: 108.1; Avidin fluor: 3; RGS4-Gao reg: 102.4; RGS7-Gao: 105.0; RGS8-Gao reg: 102.2

Results for CSCCC(NC(N)=O)C(=O)NCc1ccccc1Cl (configuration not stated) ?
GSH fluor: 10; RGS16-Gao: -698.5*; Avidin fluor: 9; RGS4-Gao reg: 73.6; RGS7-Gao: 80.2; RGS8-Gao reg: 94.7; RGS4-Gao HTS: 73.6*; Biotin-avidin: -2.6; RGS8-Gao confirm: 99.8; RGS7-Gao confirm: 99.0; RGS16-Gao single: 97.9; RGS4-Gao confirm: 98.4; RGS19-Gao conf: 91.1

What do the screens show for `S=C(NCc1ccco1)Nc1ccc(Oc2ccc(Cl)cc2)cc1`?
RGS16-Gao: -19.8*; Avidin fluor: -2; RGS4-Gao reg: -36.6*; RGS7-Gao: inconclusive; RGS8-Gao reg: 14.0*; Biotin-avidin: -2.0; RGS8-Gao confirm: 100.5; RGS7-Gao confirm: 96.3; RGS16-Gao single: 98.4; RGS4-Gao confirm: 97.0; RGS19-Gao conf: 97.6

How did O=C(NC1(C(F)(F)F)NC(=O)N(Cc2cccnc2)C1=O)c1ccccc1 (configuration not stated) do in these assays?
GSH fluor: 28; RGS16-Gao: 38.9; Avidin fluor: 2; RGS4-Gao reg: 46.2*; RGS7-Gao: 41.6*; RGS8-Gao reg: 52.1*; Biotin-avidin: 0.0; RGS8-Gao confirm: 98.9; RGS7-Gao confirm: 104.3; RGS16-Gao single: 102.5; RGS4-Gao confirm: 102.3; RGS19-Gao conf: 96.7

How did O=c1cc(CSc2nnc(COc3ccccc3)n2-c2ccccc2)c2ccccc2[nH]1 do in these assays?
GSH fluor: 14; RGS16-Gao: 27.6; Avidin fluor: -2; RGS4-Gao reg: -75.7*; RGS7-Gao: -15.3*; RGS8-Gao reg: 103.7; Biotin-avidin: -2.2; RGS8-Gao confirm: 100.1; RGS7-Gao confirm: 90.7; RGS16-Gao single: 98.6; RGS4-Gao confirm: 95.6; RGS19-Gao conf: 90.6

What do the screens show for `COc1ccc(C(=O)CCC(=O)Nc2cccnc2)cc1`?
GSH fluor: 9; RGS16-Gao: -5.4*; Avidin fluor: 0; RGS4-Gao reg: 0.8*; RGS7-Gao: 2.6*; RGS8-Gao reg: 6.2*; Biotin-avidin: -0.8; RGS8-Gao confirm: 101.5; RGS7-Gao confirm: 98.4; RGS16-Gao single: 102.5; RGS4-Gao confirm: 98.8; RGS19-Gao conf: 100.6

How did CCCCC(=O)Nc1cc(NC(=O)CC)ccc1Cl do in these assays?
GSH fluor: 11; RGS16-Gao: 99.9; Avidin fluor: 21; RGS4-Gao reg: 102.8; RGS7-Gao: 99.0; RGS8-Gao reg: 103.0

Results for COc1ccc(N(CC(=O)Nc2cc([N+](=O)[O-])ccc2C)S(C)(=O)=O)cc1OC ?
RGS16-Gao: 105.3; Avidin fluor: 6; RGS4-Gao reg: 105.5; RGS7-Gao: inconclusive; RGS8-Gao reg: 103.4
